Compounds without any hit were thinned out: in the full panel of roughly 83,000, 20% have a hit.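 Each cell line was grown in a 96-well plate and treated with one concentration of compound for 48 hours. Values below 10 were considered active.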 Active and inactive are the calls of the source.
What was measured:
Test in all cases: NCI-60 one-dose screen, 48 h (100 = growth as untreated, 0 = no growth, -100 = all killed)
Settings in all cases: 10 µM unless noted
NCI-H23 lung = system: NCI-H23 lung
NCI-H226 lung = system: NCI-H226 lung
NCI-H322M lung = system: NCI-H322M lung
HOP-62 NSCLC = system: HOP-62 NSCLC
NCI-H460 lung = system: NCI-H460 lung
HOP-92 NSCLC = system: HOP-92 NSCLC
NCI-H522 lung = system: NCI-H522 lung
786-0 renal = system: 786-0 renal
COLO 205 colon = system: COLO 205 colon
DU-145 prostate = system: DU-145 prostate
K-562 leukemia = system: K-562 leukemia
MALME-3M melanoma = system: MALME-3M melanoma
MDA-MB-231 breast = system: MDA-MB-231 breast
RXF 393 renal = system: RXF 393 renal
SF-268 CNS = system: SF-268 CNS
SF-295 CNS = system: SF-295 CNS
SF-539 CNS = system: SF-539 CNS
UACC-257 melanoma = system: UACC-257 melanoma
M14 melanoma = system: M14 melanoma

Measured: growth

CCC1CN1CCCCN1CC1CC (centres undefined)
inactive: NCI-H23 lung 104% | NCI-H226 lung 98.3% | NCI-H322M lung 96.7% | HOP-62 NSCLC 113% | NCI-H460 lung 113% | HOP-92 NSCLC 116% | NCI-H522 lung 95.6% | 786-0 renal 104% | COLO 205 colon 112% | DU-145 prostate 108% | K-562 leukemia 114% | MALME-3M melanoma 91.6% | MDA-MB-231 breast 96.7% | RXF 393 renal 105% | SF-268 CNS 103% | SF-295 CNS 95.3% | SF-539 CNS 100% | UACC-257 melanoma 97% | M14 melanoma 98%

COc1ccc(N(CC(=O)NCCC[Te]c2ccccc2)C(=O)CCSC2=C(C)C(=O)c3ccccc3C2=O)cc1
active: NCI-H23 lung -49.3% | NCI-H226 lung -54.8% | NCI-H322M lung 2.85% | HOP-62 NSCLC -46.4% | NCI-H460 lung -73.5% | HOP-92 NSCLC -49.8% | NCI-H522 lung -41.2% | 786-0 renal -22.1% | COLO 205 colon -97.9% | DU-145 prostate -10.1% | MALME-3M melanoma -11.7% | MDA-MB-231 breast -61.6% | RXF 393 renal -26.5% | SF-268 CNS 3.17% | SF-295 CNS -50.1% | SF-539 CNS -62.6% | UACC-257 melanoma 0.434% | M14 melanoma -38.3%

CO[C@H](C(=O)O)[C@@H]1Cc2cc3cc(OC4CC(OC5CC(O)C(O)C(C)O5)C(O)C(C)O4)c(C)c(O)c3c(O)c2C(=O)[C@H]1OC1CC(OC2CC(OC3CC(C)(O)C(O)C(C)O3)C(O)C(C)O2)C(O)C(C)O1 (some centres undefined)
active: NCI-H23 lung -0.124% | NCI-H226 lung 0.862% | NCI-H522 lung -3.78% | COLO 205 colon -12.5% | MALME-3M melanoma -10.4% | RXF 393 renal -57.1% | SF-539 CNS -23.1% | UACC-257 melanoma 7.77% | M14 melanoma -8.35%
inactive: NCI-H322M lung 21.6% | HOP-62 NSCLC 20.7% | NCI-H460 lung 11.2% | HOP-92 NSCLC 24.7% | 786-0 renal 10.3% | DU-145 prostate 21.5% | K-562 leukemia 11.8% | MDA-MB-231 breast 19.9% | SF-268 CNS 29.3% | SF-295 CNS 11.2%

Cc1cnc(/C=C/C(=O)O)cc1-c1cc2c(cc1C)C(C)(C)CCC2(C)C
active: MALME-3M melanoma 8.87%
inactive: NCI-H23 lung 79.2% | NCI-H226 lung 82.8% | NCI-H322M lung 110% | HOP-62 NSCLC 94.4% | NCI-H460 lung 85.8% | HOP-92 NSCLC 56.8% | NCI-H522 lung 65.8% | 786-0 renal 76.5% | COLO 205 colon 102% | DU-145 prostate 95.7% | K-562 leukemia 109% | MDA-MB-231 breast 80.9% | RXF 393 renal 93.7% | SF-268 CNS 77.6% | SF-295 CNS 86.1% | SF-539 CNS 84.3% | UACC-257 melanoma 38.3% | M14 melanoma 77.1%

COC(=O)[C@H](C[C@H](Cc1ccccc1)NC(=O)c1csc([C@@H](C[C@H](C(C)C)N(C)C(=O)[C@@H](NC(=O)[C@H]2CCCCN2C)C(C)C)OC(C)=O)n1)NC(=O)OCc1ccccc1
active: NCI-H226 lung -42.6% [8.5 µM] | NCI-H460 lung 5.67% [8.5 µM] | NCI-H522 lung -30.4% [8.5 µM] | COLO 205 colon -53.3% [8.5 µM] | DU-145 prostate -18.2% [8.5 µM] | K-562 leukemia 5.76% [8.5 µM] | MALME-3M melanoma -53.7% [8.5 µM] | MDA-MB-231 breast 5.23% [8.5 µM] | SF-295 CNS 8.4% [8.5 µM] | SF-539 CNS -21.7% [8.5 µM] | M14 melanoma -48.4% [8.5 µM]
inactive: NCI-H23 lung 30.2% [8.5 µM] | NCI-H322M lung 44.7% [8.5 µM] | HOP-62 NSCLC 18.6% [8.5 µM] | HOP-92 NSCLC 28.2% [8.5 µM] | 786-0 renal 15.2% [8.5 µM] | RXF 393 renal 20.4% [8.5 µM] | SF-268 CNS 13.1% [8.5 µM] | UACC-257 melanoma 13.9% [8.5 µM]

CC(C)=CCC[C@H](C(=O)O)[C@@H]1CC[C@]2(C)C3=C(CC[C@@]12C)[C@@]1(C)CC[C@H](O)C(C)(C)[C@@H]1CC3
inactive: NCI-H23 lung 106% | NCI-H226 lung 109% | NCI-H322M lung 84.2% | HOP-62 NSCLC 97.3% | NCI-H460 lung 109% | HOP-92 NSCLC 101% | NCI-H522 lung 60.8% | 786-0 renal 92% | COLO 205 colon 120% | DU-145 prostate 110% | K-562 leukemia 70.4% | MALME-3M melanoma 106% | MDA-MB-231 breast 103% | RXF 393 renal 104% | SF-268 CNS 101% | SF-295 CNS 94.6% | SF-539 CNS 93.2% | UACC-257 melanoma 88.9% | M14 melanoma 85.9%

Nc1ccc(Cl)cc1
inactive: NCI-H23 lung 99.3% | NCI-H226 lung 92.1% | NCI-H322M lung 106% | HOP-62 NSCLC 90.3% | NCI-H460 lung 109% | HOP-92 NSCLC 85.5% | NCI-H522 lung 89.3% | 786-0 renal 97.7% | COLO 205 colon 95.9% | DU-145 prostate 102% | K-562 leukemia 100% | MALME-3M melanoma 104% | MDA-MB-231 breast 104% | RXF 393 renal 105% | SF-268 CNS 104% | SF-295 CNS 99.2% | SF-539 CNS 96.6% | UACC-257 melanoma 86.4% | M14 melanoma 99.5%

COC(=O)C12CC(NC(=O)c3csc([C@@H](C[C@H](C(C)C)N(C)C(=O)[C@@H](NC(=O)[C@H]4CCCCN4C)C(C)C)OC(C)=O)n3)(C1)C2
active: HOP-62 NSCLC 6.07% | NCI-H460 lung 5.4% | NCI-H522 lung -23.6% | COLO 205 colon -60.1% | SF-295 CNS -11.2% | SF-539 CNS -29.9% | M14 melanoma 2.68%
inactive: NCI-H23 lung 23.9% | NCI-H226 lung 10.6% | NCI-H322M lung 41.9% | HOP-92 NSCLC 52.8% | 786-0 renal 18.2% | DU-145 prostate 16.6% | K-562 leukemia 12% | MALME-3M melanoma 54.4% | MDA-MB-231 breast 11.9% | SF-268 CNS 22.9%
